FBA Mtb inh – Mtb FBA enzyme inhibitors, primary screen, biochemical, fluorescence, strain H37Rv; purified M. tuberculosis FBA, fluorescence read-out; inhibition, % at 1 µM; actives 2.3% (n = 360,000); in the data active means inhibition above about 27%
Mtb UGM inh – M. tuberculosis UGM enzyme inhibitors, primary screen, biochemical, fluorescence polarization, single point; UDP-galactopyranose mutase (Mycobacterium tuberculosis (strain ATCC 25618 / H37Rv)), …; purified UGM, fluorescence polarization probe displacement; inhibition, % at 10 µM; actives 0.06% (n = 320,000); in the data active means inhibition above about 10%, passing the limit was not always enough
Target sequence (P9WIQ1 whole entry, looked up): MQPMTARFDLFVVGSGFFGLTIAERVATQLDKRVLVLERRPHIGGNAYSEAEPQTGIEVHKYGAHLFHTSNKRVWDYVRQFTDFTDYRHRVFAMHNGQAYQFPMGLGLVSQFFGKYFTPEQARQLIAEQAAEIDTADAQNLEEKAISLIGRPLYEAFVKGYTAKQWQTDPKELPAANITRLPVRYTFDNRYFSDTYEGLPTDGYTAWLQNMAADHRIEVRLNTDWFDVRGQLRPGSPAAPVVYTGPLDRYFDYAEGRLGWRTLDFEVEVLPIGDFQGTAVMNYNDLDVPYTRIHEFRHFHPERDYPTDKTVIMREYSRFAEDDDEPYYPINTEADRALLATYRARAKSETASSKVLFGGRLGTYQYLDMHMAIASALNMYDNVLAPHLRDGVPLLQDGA
GDH-TPI inh – GDH-TPI coupling enzyme inhibitors, primary screen, artefact control for M. tuberculosis FBA inhibitor project, biochemical, absorbance, full deck. inhibition, % at 4.8 µM. AID 588335, 2011. actives 1.2% (n = 360,000). GDH-TPI coupled enzyme counterscreen, NADH absorbance; in the data active means inhibition above about 30%
SSB-PriA inh – inhibitors of Klebsiella pneumoniae PriA binding to SSB C-terminal tail, primary screen, biochemical, AlphaScreen; PriA–SSB C-terminal tail interaction (Klebsiella pneumoniae); AlphaScreen SSBct-PriA binding, biotinylated peptide; inhibition, % at 33 µM; actives 0.6% (n = 430,000); AID 1272365, 2023; in the data active means inhibition mostly above about 37%, no sharp cut-off; inactive means mostly below about 20%
Mtb bLac sens – beta-lactam sensitization of Mtb H37Rv, H37Rv; M. tuberculosis H37Rv growth with meropenem, percent inhibition; inhibition, % at 25 µM; actives 0.27% (n = 330,000); call rule not given here;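 further: growth measured after seven days incubation then overnight dye step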
Rv3671c inh – Rv3671c serine protease inhibitors, primary screen, biochemical, fluorescence polarization, M. tuberculosis H37Rv. inhibition, % at 5.96 µM. AID 2606, 2010. P9WHR9. actives 0.048% (n = 320,000); in the data active means inhibition above about 38%;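 further: extracellular domain of Rv3671c used as enzyme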
Large screens that a line does not name were inactive; ! = not confirmed by another sample. The list is not random: actives were taken first. Their share in the collection is about 3.2%.

Fc1ccc(N=C2NN=C(c3cc(F)ccc3F)CS2)cc1	SSB-PriA inh 50
O=C(CN1CCN(c2cccc(Cl)c2)CC1)c1ccc(O)cc1O	GDH-TPI inh 31
N=C1/C(=C\c2ccc(Br)o2)C(=O)N=C2SC(CC(=O)N3CCCCC3)=NN12	none
COc1ccc(CN2CCN(c3ncccn3)CC2)c(C)c1C	none
Oc1ccc(CN2CCCc3ccccc32)c2cccnc12	none
Cc1ccc(Nc2cc(C)nc3c(C)c(C)cc([N+](=O)[O-])c23)cc1	SSB-PriA inh 66.0 (no result: FBA Mtb inh, Mtb UGM inh, GDH-TPI inh, Mtb bLac sens, Rv3671c inh)
CCCCSc1nnc(-c2cn(C)nc2OC)n1CC	none (no result: FBA Mtb inh, Mtb UGM inh, GDH-TPI inh, Mtb bLac sens, Rv3671c inh)
COc1ccc2nc(NC(=S)N(C)C)sc2c1	GDH-TPI inh 44.2
CS(=O)(=O)Nc1ccc(C2=NN(C(=O)CCCC(=O)O)C(c3cccs3)C2)cc1 (centres undefined)	FBA Mtb inh active
Cc1cc(OCC(=O)NCc2ccncc2)c2c3c(c(=O)oc2c1)CCC3	none
CCc1nn(CC(=O)NCCC(C)C)c(=O)c2cc3c(OC)cccc3n12	none
COc1cc(NC(=O)NCC(c2ccsc2)N2CCCC2)cc(OC)c1 (centres undefined)	none (no result: FBA Mtb inh, Mtb UGM inh, GDH-TPI inh, Mtb bLac sens, Rv3671c inh)
Cc1ccc(C2=N/C(=C\c3cccc(F)c3)C(=O)O2)cc1	none (no result: Mtb bLac sens)
C/C(=N\NC(=O)c1ccc(C(=O)N/N=C(\C)c2ccco2)o1)c1ccco1	GDH-TPI inh 31 (no result: SSB-PriA inh)
Nc1[nH]n(-c2ccccc2)c(=O)c1N=Nc1ccccc1	SSB-PriA inh 74.8
CN(C)c1ccc(C=c2c3cc([N+](=O)[O-])ccc3n3c2cc(-c2ccccc2)[n+]3C)cc1	GDH-TPI inh 42 (no result: Mtb UGM inh, Mtb bLac sens, Rv3671c inh)
Cc1cc(C=NNC(=O)CC(=O)NC2CCCCC2)c(C)n1-c1ccc(Cl)c(Cl)c1	none (no result: FBA Mtb inh, Mtb UGM inh, GDH-TPI inh, Mtb bLac sens, Rv3671c inh)
O=C(Nc1cccnc1Cl)c1cc2c(s1)-c1ccccc1OC2	FBA Mtb inh 153
COc1ccc(-c2nc(C#N)c(N3CCC(C(N)=O)CC3)o2)cc1	FBA Mtb inh active
Cc1sc2nc(C)n(/N=C/c3ccc(O)cc3)c(=O)c2c1C	GDH-TPI inh 40 (no result: SSB-PriA inh)
COc1ccc(/C=N/NC(=O)CN2CCSCC2)c(OC)c1	none (no result: SSB-PriA inh)
COc1cccc2[nH]c3c(N4CCC(C(N)=O)CC4)ncnc3c12	FBA Mtb inh 183
CC(=NOCC(=O)Nc1ccccc1C(C)(C)C)c1ccc2c(c1)OCCO2	none (no result: FBA Mtb inh, Mtb UGM inh, GDH-TPI inh, Mtb bLac sens, Rv3671c inh)
O=C1OC(c2ccccc2)=N/C1=C\N1CCCCC1	GDH-TPI inh 41.4
COc1ccc(Nc2oc(-c3ccc(Cl)cc3)nc2C#N)cc1	none
O=C(O)c1cnc2[nH]c3ccccc3n2c1=O	FBA Mtb inh 176, GDH-TPI inh 36
CC(=O)/C(=N\Nc1ccc(C)cc1)N1CCOCC1	GDH-TPI inh 31.1 (no result: SSB-PriA inh)
CN(C)c1ccc(/C=N/Nc2nc3ccccc3o2)cc1	none (no result: SSB-PriA inh)
O=C(COc1ccccc1Cl)Nc1nnc(S(=O)(=O)N2CCCC2)s1	SSB-PriA inh 85.0
C=CCN(CC=C)S(=O)(=O)c1ccc(NC(=S)NC(=O)/C=C/c2ccccc2)cc1	GDH-TPI inh 31.1
O=C1N=C(N2CCc3ccccc3C2)S/C1=C\c1cccc(O)c1	GDH-TPI inh 32
CC(C)(C)c1ccc(-c2nc(C#N)c(N3CCC(C(N)=O)CC3)o2)cc1	FBA Mtb inh 166, Mtb bLac sens inconclusive
CCOC(=O)CC(=O)CSc1ccc2nnc(-c3ccccn3)n2n1	none (no result: FBA Mtb inh, Mtb UGM inh, GDH-TPI inh, Mtb bLac sens, Rv3671c inh)
COc1ccccc1OCC(=O)NC[C@H]1CCCN1c1ccccc1	none (no result: FBA Mtb inh, Mtb UGM inh, GDH-TPI inh, Mtb bLac sens, Rv3671c inh)
C/C(=N/NC(=S)NCCc1ccccc1)c1ccco1	SSB-PriA inh 62 (no result: FBA Mtb inh, Mtb UGM inh, GDH-TPI inh, Mtb bLac sens, Rv3671c inh)
O=C(c1ccccn1)N(Cc1ccoc1)Cc1cccs1	none (no result: FBA Mtb inh, Mtb UGM inh, GDH-TPI inh, Mtb bLac sens, Rv3671c inh)

High-throughput results from PubChem BioAssay.
